Inconclusive results are not listed. The source made the active and inactive calls. Calls come from the whole dose curve.
What was measured:
[1] = Primary qHTS for inhibitors of SARS-S pseudo-typed particle cell entry (AID 1479145); conditions: SARS-S pseudotyped particle cell entry, luciferase reporter; series mostly up to 57.1 µM; note: nearly all actives have a fitted effect of over 45% in size
[2] = Primary qHTS for Huh7 cytotoxicity: counterscreen for inhibitors of MERS-S pseudotyped particle cell entry (AID 1479147); conditions: cell viability read-out; series mostly up to 57.1 µM
[3] = Primary qHTS for inhibitors of MERS-S pseudo-typed particle cell entry (AID 1479149); conditions: MERS-S pseudotyped particle entry, luciferase; series mostly up to 57.1 µM; note: nearly all actives have a fitted effect of over 60% in size
[4] = Primary qHTS for Vero E6 cytotoxicity: counterscreen for inhibitors of SARS-S pseudo-typed particle cell entry (AID 1479150); conditions: cell viability; series mostly up to 57.1 µM

Measured: Potency
Potency is the fitted concentration of half-maximal effect.

CCOC(=O)c1cccc(N)c1
inactive: all assays above

CCN(CC)CC(=O)Nc1c(C)cccc1C(=O)OC
inactive: all assays above

CN1CCCN=C1COC(=O)C(O)(c1ccccc1)C1CCCCC1 (stereo unspecified)
inactive: all assays above

CCCCC1(COC(=O)CCC(=O)O)C(=O)N(c2ccccc2)N(c2ccccc2)C1=O
inactive: all assays above

CCCCC(=O)O[C@]1(C(=O)CO)[C@@H](C)C[C@H]2[C@@H]3CCC4=CC(=O)C=C[C@]4(C)[C@@]3(F)[C@@H](O)C[C@@]21C
inactive: all assays above

CN(C)CCN(Cc1cccs1)c1ccccn1
inactive: all assays above

Nc1ccc(S(=O)(=O)Nc2cnc3ccccc3n2)cc1
inactive: all assays above

C/C=C/c1ccc(OC)cc1
inactive: all assays above

CN1CCCN=C1/C=C/c1cccs1
inactive: all assays above

CC(C(=O)O)c1ccc(CC2CCCC2=O)cc1 (stereo unspecified)
inactive: all assays above

CCN1CCCC(OC(=O)C(c2ccccc2)c2ccccc2)C1 (stereo unspecified)
inactive: all assays above

CCCCNc1cc(C(=O)O)cc(S(N)(=O)=O)c1Oc1ccccc1
inactive: all assays above

Cc1c(C)c2c(c(C)c1OC(=O)CCC(=O)OCCO)CC[C@@](C)(CCC[C@H](C)CCC[C@H](C)CCCC(C)C)O2
inactive: all assays above

CC(COc1ccccc1)NC(C)C(O)c1ccc(O)cc1 (stereo unspecified)
inactive: all assays above

CC(CNC1CCCCC1)OC(=O)c1ccccc1 (stereo unspecified)
inactive: all assays above

COc1cc(NS(=O)(=O)c2ccc(N)cc2)nc(OC)n1
inactive: all assays above

C[N+]1(CC2COC(c3ccccc3)(c3ccccc3)O2)CCCCC1 (stereo unspecified)
inactive: all assays above

CCOC(=O)NNc1nncc2ccccc12
inactive: all assays above

Cc1ccc2c(Cl)cc(Cl)c(O)c2n1
inactive: all assays above

C[N+](C)(C)CCOC(=O)CCC(=O)OCC[N+](C)(C)C
inactive: all assays above

O=C(Nc1ccc([N+](=O)[O-])cc1)Nc1ccc([N+](=O)[O-])cc1
inactive: all assays above

C[C@]12CC[C@@H]3c4ccc(O)cc4CC[C@H]3[C@@H]1CCC2=O
inactive: all assays above

O=C(O)c1ccc(OCCCOc2ccc(C(=O)O)cc2)cc1
inactive: all assays above

CN(C)C(=S)SC(=S)N(C)C
active: [1] 1410 nM | [2] 3160 nM | [3] 1000 nM | [4] 2820 nM

CCCCC(=O)O[C@]1(C(=O)CO)CC[C@H]2[C@@H]3CCC4=CC(=O)CC[C@]4(C)[C@H]3[C@@H](O)C[C@@]21C
inactive: all assays above

Cc1c(F)cc2c(=O)c(C(=O)O)cn3c2c1CCC3C (stereo unspecified)
inactive: all assays above

O=C1c2ccccc2C(=O)C1c1ccccc1
inactive: all assays above

OC[C@@H](O)[C@H](O)[C@H](O)[C@@H](O)CO
inactive: all assays above

CCC(=O)O[C@]1(C(=O)CCl)[C@@H](C)C[C@H]2[C@@H]3CCC4=CC(=O)C=C[C@]4(C)[C@@]3(F)[C@@H](O)C[C@@]21C
inactive: all assays above

CN1[C@@H]2CC[C@H]1CC(NC(=O)n1c(=O)[nH]c3ccccc31)C2 (stereo partly specified)
inactive: all assays above

N[C@H](C(=O)O)[C@@H](O)c1ccc(O)c(O)c1
inactive: all assays above

C/C(=N/NC(=O)c1ccncc1)C(=O)O
inactive: all assays above

CCCn1cnc2c1c(=O)n(CCCCC(C)=O)c(=O)n2C
inactive: all assays above

O=C1C(c2[nH]c3ccccc3c2O)=Nc2ccccc21
inactive: all assays above

Reference: PubChem BioAssay (NCATS)
